From ChEMBL document CHEMBL2218924, “A broad activity screen in support of a chemogenomic map for kinase signalling research and drug discovery” (Biochem J, 2013)

What was measured:
[1] = target: T1, Casein kinase II (Homo sapiens) (UniProt P67870+P68400+P19784); details: at 1 µM
[2] = target: T1, Casein kinase II (Homo sapiens); details: at 10 µM
[3] = target: Casein kinase II subunit alpha' (Homo sapiens) (UniProt P19784); details: at 1 µM
[4] = target: Casein kinase II subunit alpha' (Homo sapiens) (UniProt P19784); details: at 10 µM
[5] = target: Dual specificity protein kinase CLK2 (Homo sapiens) (UniProt P49760); details: at 1 µM
[6] = target: Dual specificity protein kinase CLK2 (Homo sapiens) (UniProt P49760); details: at 10 µM
[7] = target: Dual specificity protein kinase CLK3 (Homo sapiens) (UniProt P49761); details: at 1 µM
[8] = target: Tyrosine-protein kinase CSK (Homo sapiens) (UniProt P41240); details: at 1 µM
[9] = target: Tyrosine-protein kinase CSK (Homo sapiens) (UniProt P41240); details: at 10 µM
[10] = target: Calcium/calmodulin-dependent protein kinase type 1 (Homo sapiens) (UniProt Q14012); details: at 1 µM
[11] = target: Calcium/calmodulin-dependent protein kinase type 1 (Homo sapiens) (UniProt Q14012); details: at 10 µM
[12] = target: Calcium/calmodulin-dependent protein kinase type II subunit beta (Homo sapiens) (UniProt Q13554); details: at 1 µM
[13] = target: Calcium/calmodulin-dependent protein kinase type II subunit beta (Homo sapiens) (UniProt Q13554); details: at 10 µM
[14] = target: Calcium/calmodulin-dependent protein kinase type II subunit gamma (Homo sapiens) (UniProt Q13555); details: at 1 µM
[15] = target: Calcium/calmodulin-dependent protein kinase type II subunit gamma (Homo sapiens) (UniProt Q13555); details: at 10 µM
[16] = target: Calcium/calmodulin-dependent protein kinase type II subunit delta (Homo sapiens) (UniProt Q13557); details: at 1 µM
[17] = target: Calcium/calmodulin-dependent protein kinase type II subunit delta (Homo sapiens) (UniProt Q13557); details: at 10 µM
[18] = target: T2, Calcium/calmodulin-dependent protein kinase type IV (Homo sapiens) (UniProt Q16566); details: at 1 µM
T2 sequence (whole entry): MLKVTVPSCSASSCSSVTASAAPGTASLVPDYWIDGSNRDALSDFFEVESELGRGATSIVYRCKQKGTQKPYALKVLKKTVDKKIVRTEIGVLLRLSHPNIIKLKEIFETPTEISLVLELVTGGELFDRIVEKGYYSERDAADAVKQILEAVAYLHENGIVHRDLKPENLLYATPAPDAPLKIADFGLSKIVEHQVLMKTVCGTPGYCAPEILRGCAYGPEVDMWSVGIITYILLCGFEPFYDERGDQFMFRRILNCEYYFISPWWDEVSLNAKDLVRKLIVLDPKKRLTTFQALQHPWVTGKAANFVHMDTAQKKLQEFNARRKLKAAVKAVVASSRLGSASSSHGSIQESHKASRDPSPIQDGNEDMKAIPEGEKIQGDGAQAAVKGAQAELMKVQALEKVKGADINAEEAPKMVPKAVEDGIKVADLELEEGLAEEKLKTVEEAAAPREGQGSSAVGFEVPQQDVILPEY

[19] = target: T2, Calcium/calmodulin-dependent protein kinase type IV (Homo sapiens); details: at 10 µM
[20] = target: Dual specificity protein kinase CLK3 (Homo sapiens) (UniProt P49761); details: at 10 µM

Sequence of Dual specificity protein kinase CLK3 (Homo sapiens) (P49761 whole entry, looked up): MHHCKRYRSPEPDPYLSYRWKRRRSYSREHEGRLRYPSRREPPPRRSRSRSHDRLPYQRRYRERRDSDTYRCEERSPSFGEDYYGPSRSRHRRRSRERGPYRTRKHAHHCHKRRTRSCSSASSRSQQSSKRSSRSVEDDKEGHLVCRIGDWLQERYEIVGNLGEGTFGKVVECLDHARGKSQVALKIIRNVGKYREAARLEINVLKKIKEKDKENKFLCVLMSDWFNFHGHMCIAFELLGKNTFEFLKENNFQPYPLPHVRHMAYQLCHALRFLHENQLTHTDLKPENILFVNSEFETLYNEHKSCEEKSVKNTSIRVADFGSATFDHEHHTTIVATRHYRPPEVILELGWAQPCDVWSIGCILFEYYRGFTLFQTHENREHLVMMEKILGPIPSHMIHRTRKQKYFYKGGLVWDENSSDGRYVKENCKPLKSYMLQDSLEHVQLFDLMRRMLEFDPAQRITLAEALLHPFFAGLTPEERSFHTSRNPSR
Sequence of Calcium/calmodulin-dependent protein kinase type II subunit gamma (Homo sapiens) (Q13555 whole entry): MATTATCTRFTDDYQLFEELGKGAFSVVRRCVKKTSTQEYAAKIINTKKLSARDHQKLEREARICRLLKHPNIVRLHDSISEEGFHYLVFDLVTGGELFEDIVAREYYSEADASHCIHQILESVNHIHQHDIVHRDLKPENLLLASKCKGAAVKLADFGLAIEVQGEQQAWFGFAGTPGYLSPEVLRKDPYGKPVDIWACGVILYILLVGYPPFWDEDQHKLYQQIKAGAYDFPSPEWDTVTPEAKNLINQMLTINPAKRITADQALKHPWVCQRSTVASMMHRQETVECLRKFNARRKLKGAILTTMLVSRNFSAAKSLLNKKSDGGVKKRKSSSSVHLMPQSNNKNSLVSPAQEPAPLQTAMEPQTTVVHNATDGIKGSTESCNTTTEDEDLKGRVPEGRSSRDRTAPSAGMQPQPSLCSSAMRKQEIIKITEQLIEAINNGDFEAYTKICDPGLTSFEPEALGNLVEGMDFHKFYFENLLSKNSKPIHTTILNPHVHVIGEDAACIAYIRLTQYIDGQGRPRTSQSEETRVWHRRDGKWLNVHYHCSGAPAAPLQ
Sequence of Dual specificity protein kinase CLK2 (Homo sapiens) (P49760 whole entry, looked up): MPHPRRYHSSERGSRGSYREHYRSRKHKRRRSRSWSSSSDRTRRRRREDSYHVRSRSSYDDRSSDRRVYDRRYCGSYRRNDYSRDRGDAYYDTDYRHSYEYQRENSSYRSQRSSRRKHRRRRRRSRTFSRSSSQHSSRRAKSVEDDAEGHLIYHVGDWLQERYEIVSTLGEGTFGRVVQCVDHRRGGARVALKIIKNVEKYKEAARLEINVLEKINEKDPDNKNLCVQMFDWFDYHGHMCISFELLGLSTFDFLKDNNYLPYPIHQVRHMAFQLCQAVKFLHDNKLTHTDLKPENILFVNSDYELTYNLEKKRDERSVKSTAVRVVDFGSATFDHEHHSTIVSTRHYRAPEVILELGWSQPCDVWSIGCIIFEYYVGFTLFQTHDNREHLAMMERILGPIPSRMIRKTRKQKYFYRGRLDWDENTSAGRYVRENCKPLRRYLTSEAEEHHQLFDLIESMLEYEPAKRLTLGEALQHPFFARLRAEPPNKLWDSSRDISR
Sequence of Calcium/calmodulin-dependent protein kinase type II subunit beta (Homo sapiens) (Q13554 whole entry): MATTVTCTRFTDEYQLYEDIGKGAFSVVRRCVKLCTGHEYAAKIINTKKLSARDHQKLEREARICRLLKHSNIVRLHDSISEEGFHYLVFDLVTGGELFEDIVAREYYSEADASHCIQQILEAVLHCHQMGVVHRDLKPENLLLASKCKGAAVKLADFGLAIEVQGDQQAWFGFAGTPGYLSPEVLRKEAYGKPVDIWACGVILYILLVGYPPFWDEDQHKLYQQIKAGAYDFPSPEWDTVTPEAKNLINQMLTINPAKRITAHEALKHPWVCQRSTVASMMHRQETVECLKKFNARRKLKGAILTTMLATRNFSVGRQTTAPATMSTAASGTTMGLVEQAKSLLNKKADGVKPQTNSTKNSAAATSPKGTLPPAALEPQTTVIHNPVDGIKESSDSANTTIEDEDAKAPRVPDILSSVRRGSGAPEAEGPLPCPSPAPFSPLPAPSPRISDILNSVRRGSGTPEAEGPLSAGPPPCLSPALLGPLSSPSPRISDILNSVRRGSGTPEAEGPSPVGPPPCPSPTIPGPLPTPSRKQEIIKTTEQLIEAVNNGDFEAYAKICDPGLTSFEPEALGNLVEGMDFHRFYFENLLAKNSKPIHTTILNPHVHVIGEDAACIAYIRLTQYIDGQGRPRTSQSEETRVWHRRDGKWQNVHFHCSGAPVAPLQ
Sequence of Casein kinase II subunit alpha' (Homo sapiens) (P19784 whole entry, looked up): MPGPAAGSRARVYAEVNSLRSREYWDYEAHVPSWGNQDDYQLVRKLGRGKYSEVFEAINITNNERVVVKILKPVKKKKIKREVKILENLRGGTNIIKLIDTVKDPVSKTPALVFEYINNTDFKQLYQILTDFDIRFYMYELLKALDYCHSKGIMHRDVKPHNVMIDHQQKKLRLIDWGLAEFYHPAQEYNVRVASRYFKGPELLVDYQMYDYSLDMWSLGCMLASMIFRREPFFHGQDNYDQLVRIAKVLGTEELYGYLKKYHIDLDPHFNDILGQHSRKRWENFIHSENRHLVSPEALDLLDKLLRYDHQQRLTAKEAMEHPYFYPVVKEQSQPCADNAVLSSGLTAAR
T1 sequence (P19784 whole entry, looked up): as above
T1 sequence (P67870 whole entry, looked up): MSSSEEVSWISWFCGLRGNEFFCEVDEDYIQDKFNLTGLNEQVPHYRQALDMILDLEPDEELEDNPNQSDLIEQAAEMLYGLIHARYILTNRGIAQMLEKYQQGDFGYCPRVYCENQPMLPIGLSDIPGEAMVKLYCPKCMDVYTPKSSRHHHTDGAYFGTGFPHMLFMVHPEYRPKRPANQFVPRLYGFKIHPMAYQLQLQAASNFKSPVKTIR
T1 sequence (P68400 whole entry, looked up): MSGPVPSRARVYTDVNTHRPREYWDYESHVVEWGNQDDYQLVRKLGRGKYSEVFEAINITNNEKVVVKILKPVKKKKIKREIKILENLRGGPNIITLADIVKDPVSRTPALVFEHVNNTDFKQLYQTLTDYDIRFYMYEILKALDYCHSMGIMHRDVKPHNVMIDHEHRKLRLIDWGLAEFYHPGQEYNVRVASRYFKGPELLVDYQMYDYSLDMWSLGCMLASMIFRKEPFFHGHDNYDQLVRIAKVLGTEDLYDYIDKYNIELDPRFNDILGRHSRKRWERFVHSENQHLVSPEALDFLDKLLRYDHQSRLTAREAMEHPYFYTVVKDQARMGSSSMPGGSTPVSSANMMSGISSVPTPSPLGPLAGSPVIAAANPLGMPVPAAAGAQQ
Sequence of Calcium/calmodulin-dependent protein kinase type II subunit delta (Homo sapiens) (Q13557 whole entry): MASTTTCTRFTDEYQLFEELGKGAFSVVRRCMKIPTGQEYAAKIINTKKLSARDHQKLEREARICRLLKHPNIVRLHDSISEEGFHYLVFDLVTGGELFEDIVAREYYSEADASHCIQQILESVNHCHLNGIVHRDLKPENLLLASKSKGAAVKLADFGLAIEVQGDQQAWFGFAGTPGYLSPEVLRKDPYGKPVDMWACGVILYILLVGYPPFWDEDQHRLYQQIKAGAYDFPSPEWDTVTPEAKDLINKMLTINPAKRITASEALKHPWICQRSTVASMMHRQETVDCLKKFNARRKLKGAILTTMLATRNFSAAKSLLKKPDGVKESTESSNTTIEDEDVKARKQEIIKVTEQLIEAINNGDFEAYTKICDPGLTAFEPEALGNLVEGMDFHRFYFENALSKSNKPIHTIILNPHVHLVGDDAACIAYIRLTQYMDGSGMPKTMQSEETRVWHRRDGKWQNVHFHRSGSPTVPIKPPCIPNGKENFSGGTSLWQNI
Sequence of Calcium/calmodulin-dependent protein kinase type 1 (Homo sapiens) (Q14012 whole entry, looked up): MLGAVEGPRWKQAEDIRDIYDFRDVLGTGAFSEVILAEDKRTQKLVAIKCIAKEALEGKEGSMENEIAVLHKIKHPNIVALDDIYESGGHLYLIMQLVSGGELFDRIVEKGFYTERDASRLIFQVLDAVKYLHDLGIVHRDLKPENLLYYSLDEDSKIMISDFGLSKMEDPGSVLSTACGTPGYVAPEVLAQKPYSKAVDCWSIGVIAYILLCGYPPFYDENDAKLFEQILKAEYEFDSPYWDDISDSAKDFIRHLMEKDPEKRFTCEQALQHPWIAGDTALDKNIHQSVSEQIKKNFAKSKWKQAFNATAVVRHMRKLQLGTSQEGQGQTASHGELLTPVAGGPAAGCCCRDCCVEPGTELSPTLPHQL
Sequence of Tyrosine-protein kinase CSK (Homo sapiens) (P41240 2-450 limits assumed): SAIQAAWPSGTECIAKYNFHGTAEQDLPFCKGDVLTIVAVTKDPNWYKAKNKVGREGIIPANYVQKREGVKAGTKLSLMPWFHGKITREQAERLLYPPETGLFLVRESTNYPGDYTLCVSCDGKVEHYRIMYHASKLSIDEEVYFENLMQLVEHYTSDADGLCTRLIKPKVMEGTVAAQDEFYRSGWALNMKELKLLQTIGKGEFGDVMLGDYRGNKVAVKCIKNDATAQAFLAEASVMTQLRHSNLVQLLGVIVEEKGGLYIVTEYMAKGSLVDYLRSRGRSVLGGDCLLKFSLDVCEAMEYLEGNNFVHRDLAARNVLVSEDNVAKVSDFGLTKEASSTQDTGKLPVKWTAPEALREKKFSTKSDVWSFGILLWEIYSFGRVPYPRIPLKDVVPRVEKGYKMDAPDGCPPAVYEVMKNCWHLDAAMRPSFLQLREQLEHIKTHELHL

| SMILES | residual activity [1] | residual activity [2] | residual activity [3] | residual activity [4] | residual activity [5] | residual activity [6] | residual activity [7] | residual activity [8] | residual activity [9] | residual activity [10] | residual activity [11] | residual activity [12] | residual activity [13] | residual activity [14] | residual activity [15] | residual activity [16] | residual activity [17] | residual activity [18] | residual activity [19] | residual activity [20] |
| --- | --- | --- | --- | --- | --- | --- | --- | --- | --- | --- | --- | --- | --- | --- | --- | --- | --- | --- | --- | --- |
| O=[N+]([O-])/C=C/c1ccc2c(c1)OCO2 | 105% | 126% | 134% | 102% | 121% | 101% | 91% | 112% | 100% | 108% | 84% | 90% | 84% | 107% | 100% | 109% | 97% | 132% | 14% |  |
| COc1cc(OC)c(/C=C2\C(=O)Nc3ccccc32)c(OC)c1 | 88% | 91% | 94% | 90% |  |  | 83% |  | 99% | 96% | 82% | 102% | 76% | 105% | 96% | 107% | 89% |  | 101% | 81% |
| COc1cc2ncnc(Nc3ccc(OCc4ccccc4)cc3)c2cc1OC | 92% | 116% | 121% | 99% | 117% | 93% | 82% | 84% | 62% | 92% | 57% | 106% | 95% | 109% | 93% | 100% | 83% | 92% | 91% | 87% |
| O=C1NC(=O)c2c1c1c3ccccc3n3c1c1c2c2ccccc2n1C1CCC3O1 |  |  | 63% | 49% | 100% | 92% | 95% |  |  | 63% | 48% | 32% | 32% | 0% | 1% | -1% | 5% | 90% | 100% | 85% |
| COC(=O)[C@@]1(O)C[C@H]2O[C@]1(C)n1c3ccccc3c3c4c(c5c6ccccc6n2c5c31)C(=O)NC4 | 93% | 82% | 108% | 90% | 1% | 4% | 72% | 71% | 18% | 6% | 1% | 0% | -1% | 1% | 0% | 0% | 1% | 24% | 11% | 33% |
| C[S+]([O-])c1ccc(-c2nc(-c3ccc(F)cc3)c(-c3ccncc3)[nH]2)cc1 (stereo not given) | 100% | 104% | 122% | 105% | 114% | 94% | 98% | 103% | 98% | 115% | 99% | 114% | 98% | 103% | 100% | 108% | 89% | 113% | 98% | 98% |
| O=c1[nH]c2ccccc2n1C1CCN(Cc2ccc(-c3nc4cc5[nH]cnc5cc4nc3-c3ccccc3)cc2)CC1 | 89% | 101% | 113% | 95% | 98% | 76% |  | 112% | 89% | 103% | -5% | 94% | 6% | 104% | 16% | 102% | 2% | 130% | 49% | 76% |
| COc1ccc2c(c[n+](C)c3c4cc5c(cc4ccc23)OCO5)c1OC | 92% | 110% | 126% |  | 120% | 93% | 74% |  | 95% |  | 86% | 80% | 55% |  | 70% |  | 85% |  | 69% | 80% |
| CC(C)[C@H](CO)Nc1nc(Nc2cccc(Cl)c2)c2ncn(C(C)C)c2n1 | 99% | 96% |  |  | 8% | 1% | 55% |  | 65% | 93% | 78% | 95% | 68% | 100% | 42% | 99% | 46% |  | 60% | 11% |
| N/C(=N\[N+](=O)[O-])N/N=C\c1ccc(-c2cccc([N+](=O)[O-])c2)o1 | 97% | 89% |  |  |  |  | 93% | 122% | 100% | 93% | 49% | 92% | 76% | 91% | 53% |  |  |  |  | 86% |
| CCc1nc(-c2ccc(OC)cc2)[nH]c1-c1ccncc1 |  |  | 121% | 100% | 101% | 74% |  | 123% | 102% | 108% | 101% |  | 76% |  |  | 110% | 80% |  |  |  |
| CCn1cnc2c(Nc3cccc(Cl)c3)nc(N[C@@H]3CCCC[C@@H]3N)nc21 | 91% | 57% |  |  | 10% | 4% | 76% |  | 69% | 84% | 27% | 93% | 45% | 43% | 10% | 44% | 10% | 77% | 17% | 30% |
| CN[C@@H]1C[C@H]2O[C@@](C)([C@@H]1OC)n1c3ccccc3c3c4c(c5c6ccccc6n2c5c31)C(=O)NC4 | 81% | 85% | 83% | 85% |  |  |  |  |  |  |  |  | 0% |  |  |  |  |  |  |  |
| O=C1Nc2ccc3ncsc3c2/C1=C/c1c[nH]cn1 | 30% | 1% | 12% | -1% | 8% | 3% | 38% | 104% | 96% | 72% | 22% | 13% | 3% | 21% | -1% | 18% | 4% | 80% | 24% | 3% |
| O=C1c2ccccc2-c2nc3nnnn3nc21 |  |  | 129% | 77% | 115% | 107% | 83% | 123% | 115% | 107% | 100% | 105% |  |  | 105% | 104% | 103% | 122% | 113% | 119% |
| COc1ccc2c(c1)/C(=C/c1cnc[nH]1)C(=O)N2 |  |  |  | 32% | 50% | 10% |  |  |  |  | 77% |  |  | 49% | 10% | 42% | 8% |  |  |  |
| CC(C)(C)c1cc(C=C(C#N)C#N)cc(Br)c1O | 113% | 114% | 121% | 113% | 99% | 103% | 100% | 103% | 105% | 121% | 105% |  |  | 102% | 55% | 104% | 46% | 115% | 83% | 108% |
| c1cc(-c2cnn3cc(-c4ccc(OCCN5CCCCC5)cc4)cnc23)ccn1 | 82% | 27% | 26% | 1% | 26% | 3% | 62% | 100% | 64% |  | 61% | 48% | 8% | 39% | 7% | 40% | 6% |  | 87% | 23% |
